Measurements from the supplement of paper PMC10849652.
The full data set covers some 7,900 targets. This sample favours those with a hit. About 0.6% of all pairs of compound and target were hits.

Columns and labels:
Test in all cases: log2 fold change, soluble protein after heating vs DMSO (PISA); higher = thermal stabilisation; K562 cells, 10 uM, 30 min; active = over 0.2 and 3.5 SD of the protein, either way, in both replicates (recomputed)
erlotinib = compound: C#Cc1cccc(Nc2ncnc3cc(OCCOC)c(OCCOC)cc23)c1 [erlotinib]
Summary of the method: (§1)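 Aliquots of K562 cells (2×10^6 cells/mL) treated with 10 μM compound for 30 min were heated for 3 min over 48°C-58°C. After pooling and extraction in PBS with 0.5% NP-40 at 4°C, soluble protein from a 21,000xg, 90 min spin was quantified by TMTpro 16plex LC-MS/MS with channel sums equalised. Thermal stability is expressed against control samples, from duplicates, as a log2 fold change.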

[1] = compound: C/C(=N\NC(=O)C1=CC(=CC=C1)S(=O)(=O)N2CCOCC2)/C3=C(C=CC(=C3)Cl)O
Summary of the method: as §1

[2] = compound: C1=CC(=C(C=C1Cl)C2=NC3=NC=CN=C3C(=N2)NC4=CC=NC=C4)F
Summary of the method: as §1

[3] = compound: C1=CC(=CC=C1C2=NC3=C(N2)C=C(C=C3)C(=O)N)OC4=CC=C(C=C4)Cl
Summary of the method: as §1

[4] = compound: C1=CC2=C(C=CC(=C2)/C=C\3/C(=O)NC(=NCC4=CC=CS4)S3)N=C1
Summary of the method: as §1

[5] = compound: C1=CC2=NC=CN=C2C=C1/C=C/3\C(=O)NC(=O)S3
Summary of the method: as §1

[6] = compound: C1=CC=C(C=C1)C2=NC(=C(N2)C3=CC=NC=C3)C4=CC(=C(C=C4)Cl)O
Summary of the method: as §1

[7] = compound: C1=CC=C2C(=C1)C3=NNC4=CC=CC(=C43)C2=O
Summary of the method: as §1

[8] = compound: C1CCN(C1)C(=O)NC2=CC=CC(=C2)NC3=NC=C(C(=N3)NCCC4=CN=CN4)Br
Summary of the method: as §1

[9] = compound: C1CN(CCC1(CC2=CC=C(C=C2)Cl)N)C3=NC=NC4=C3C=CN4
Summary of the method: as §1

IRAK-1-4 Inhibitor I = compound: C1COCCN1CCN2C3=CC=CC=C3N=C2NC(=O)C4=CC(=CC=C4)[N+](=O)[O-] [IRAK-1-4 Inhibitor I]
Summary of the method: as §1

ibrutinib = compound: C=CC(=O)N1CCC[C@@H](n2nc(-c3ccc(Oc4ccccc4)cc3)c3c(N)ncnc32)C1 [ibrutinib]
Summary of the method: as §1

[10] = compound: CC(=O)c1cnc2ccc(-c3cc(Cl)c(O)c(Cl)c3)nc2c1N[C@H]1CC[C@H](CN(C)C)CC1
Summary of the method: as §1

ralimetinib = compound: CC(C)(C)Cn1c(N)nc2ccc(-c3[nH]c(C(C)(C)C)nc3-c3ccc(F)cc3)nc21 [ralimetinib]
Summary of the method: as §1

[11] = compound: CC(C)(O)CC(=O)NCCn1ccc2ncnc(Nc3ccc(Oc4cccc(C(F)(F)F)c4)c(Cl)c3)c21
Summary of the method: as §1

[12] = compound: CC(C)C1=C2N=C(C=C(N2N=C1)NCC3=CC=CC=C3)NCCCCCCN
Summary of the method: as §1

[13] = compound: CC(C)C[C@@H](C=O)NC(=O)[C@H](CC(C)C)NC(=O)[C@H](CC(C)C)NC(=O)OCc1ccccc1
Summary of the method: as §1

pinometostat = compound: CC(C)N(C[C@H]1O[C@@H](n2cnc3c(N)ncnc32)[C@H](O)[C@@H]1O)[C@H]1C[C@@H](CCc2nc3cc(C(C)(C)C)ccc3[nH]2)C1 [pinometostat]
Summary of the method: as §1

[14] = compound: CC1=C(C(CC(=O)N1)C2=CC=C(C=C2)C(F)(F)F)C(=O)NC3=C(C=C4C(=C3)C=NN4)F
Summary of the method: as §1

[15] = compound: CC1=C(C2=C(C=C1)C(=O)C3=CC=CC=C3N2CCCN)C
Summary of the method: as §1

Measured: log2 fold change

SLC25A36 (UniProt Q96CQ1)
UniProt Q96CQ1, sequence (Q96CQ1 whole entry, looked up): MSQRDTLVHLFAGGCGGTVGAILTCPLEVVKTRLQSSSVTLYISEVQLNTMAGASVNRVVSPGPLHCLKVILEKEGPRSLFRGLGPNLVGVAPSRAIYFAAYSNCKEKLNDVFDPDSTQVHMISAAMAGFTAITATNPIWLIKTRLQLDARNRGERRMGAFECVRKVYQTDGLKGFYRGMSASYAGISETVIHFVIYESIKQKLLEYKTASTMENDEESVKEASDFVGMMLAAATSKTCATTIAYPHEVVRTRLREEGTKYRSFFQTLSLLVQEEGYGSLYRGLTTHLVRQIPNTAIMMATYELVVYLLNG
inactive: erlotinib -0.077 | [1] 0.008 | [2] -0.083 | [3] 0.003 | [4] 0.031 | [5] 0.102 | [6] -0.104 | [7] -0.034 | [8] 0.053 | [9] 0.068 | IRAK-1-4 Inhibitor I 0.048 | ibrutinib 0.066 | [10] 0.029 | ralimetinib 0.019 | [11] -0.167 | [12] -0.03 | [13] 0.007 | pinometostat 0.01 | [14] 0.108 | [15] 0.012

SLC30A10 (UniProt Q6XR72)
UniProt Q6XR72, sequence (Q6XR72 whole entry, looked up): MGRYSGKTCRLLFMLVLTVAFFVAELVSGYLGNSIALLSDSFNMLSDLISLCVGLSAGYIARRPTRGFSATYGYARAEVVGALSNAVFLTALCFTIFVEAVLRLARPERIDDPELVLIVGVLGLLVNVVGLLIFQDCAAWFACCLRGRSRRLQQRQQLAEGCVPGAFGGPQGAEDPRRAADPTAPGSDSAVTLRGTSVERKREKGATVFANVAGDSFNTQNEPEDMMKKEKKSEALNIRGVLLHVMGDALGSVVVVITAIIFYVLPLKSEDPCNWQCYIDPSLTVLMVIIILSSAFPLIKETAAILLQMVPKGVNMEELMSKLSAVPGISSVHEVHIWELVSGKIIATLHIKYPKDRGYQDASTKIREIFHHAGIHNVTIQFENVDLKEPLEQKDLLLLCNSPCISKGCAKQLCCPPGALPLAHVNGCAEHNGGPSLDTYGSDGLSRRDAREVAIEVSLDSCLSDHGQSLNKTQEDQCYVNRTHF
inactive: erlotinib 0.033 | [1] 0.068 | [2] -0.06 | [3] 0.001 | [4] 0.077 | [5] 0.008 | [6] 0.025 | [7] -0.003 | [8] -0.054 | [9] 0.115 | IRAK-1-4 Inhibitor I 0.05 | ibrutinib -0.08 | [10] -0.019 | ralimetinib -0.014 | [11] -0.079 | [12] 0.035 | [13] -0.054 | pinometostat -0.032 | [14] 0.035 | [15] 0.12

STK4 (UniProt Q13043)
UniProt Q13043, sequence (Q13043 whole entry, looked up): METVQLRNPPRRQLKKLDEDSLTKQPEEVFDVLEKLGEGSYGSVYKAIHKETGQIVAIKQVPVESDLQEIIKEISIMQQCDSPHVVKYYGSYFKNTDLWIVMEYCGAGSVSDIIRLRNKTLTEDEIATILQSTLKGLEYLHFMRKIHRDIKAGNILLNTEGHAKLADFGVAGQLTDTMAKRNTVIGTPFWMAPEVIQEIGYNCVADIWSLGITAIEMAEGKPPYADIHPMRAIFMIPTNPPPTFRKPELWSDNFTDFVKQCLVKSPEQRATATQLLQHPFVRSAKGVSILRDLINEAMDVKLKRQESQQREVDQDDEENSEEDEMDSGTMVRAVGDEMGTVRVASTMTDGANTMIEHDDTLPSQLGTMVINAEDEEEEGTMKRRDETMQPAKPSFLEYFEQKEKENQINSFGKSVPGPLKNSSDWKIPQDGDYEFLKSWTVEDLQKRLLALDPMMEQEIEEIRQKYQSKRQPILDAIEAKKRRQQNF
active: [7] -0.208 | [10] -0.233
inactive: erlotinib -0.017 | [1] 0 | [2] -0.02 | [3] 0.003 | [4] 0.04 | [5] -0.02 | [6] -0.009 | [8] -0.025 | [9] 0.025 | IRAK-1-4 Inhibitor I -0.012 | ibrutinib -0.078 | ralimetinib 0.002 | [11] -0.018 | [12] -0.019 | [13] 0.015 | pinometostat 0.008 | [14] 0.023 | [15] 0.019

SNUPN (UniProt O95149)
UniProt O95149, sequence (O95149 whole entry, looked up): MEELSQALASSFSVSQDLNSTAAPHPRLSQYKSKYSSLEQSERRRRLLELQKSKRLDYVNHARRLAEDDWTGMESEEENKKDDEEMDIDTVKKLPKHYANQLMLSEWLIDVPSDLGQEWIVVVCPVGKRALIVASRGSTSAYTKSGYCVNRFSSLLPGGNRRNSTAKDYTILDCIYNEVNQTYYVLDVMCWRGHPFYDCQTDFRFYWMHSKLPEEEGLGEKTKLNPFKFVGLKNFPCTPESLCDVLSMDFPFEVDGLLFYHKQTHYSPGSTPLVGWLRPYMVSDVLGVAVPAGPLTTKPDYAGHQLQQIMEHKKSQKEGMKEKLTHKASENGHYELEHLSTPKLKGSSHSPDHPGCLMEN
inactive: erlotinib -0.091 | [1] 0.032 | [2] 0.136 | [3] -0.019 | [4] 0.069 | [5] 0.037 | [6] -0.085 | [7] -0.053 | [8] 0.024 | [9] -0.061 | IRAK-1-4 Inhibitor I 0.037 | ibrutinib -0.039 | [10] -0.089 | ralimetinib -0.026 | [11] -0.045 | [12] -0.034 | [13] 0.037 | pinometostat 0.07 | [14] -0.002 | [15] -0.184

TBC1D5 isoform 2 (UniProt Q92609)
UniProt Q92609, sequence (Q92609 whole entry, looked up): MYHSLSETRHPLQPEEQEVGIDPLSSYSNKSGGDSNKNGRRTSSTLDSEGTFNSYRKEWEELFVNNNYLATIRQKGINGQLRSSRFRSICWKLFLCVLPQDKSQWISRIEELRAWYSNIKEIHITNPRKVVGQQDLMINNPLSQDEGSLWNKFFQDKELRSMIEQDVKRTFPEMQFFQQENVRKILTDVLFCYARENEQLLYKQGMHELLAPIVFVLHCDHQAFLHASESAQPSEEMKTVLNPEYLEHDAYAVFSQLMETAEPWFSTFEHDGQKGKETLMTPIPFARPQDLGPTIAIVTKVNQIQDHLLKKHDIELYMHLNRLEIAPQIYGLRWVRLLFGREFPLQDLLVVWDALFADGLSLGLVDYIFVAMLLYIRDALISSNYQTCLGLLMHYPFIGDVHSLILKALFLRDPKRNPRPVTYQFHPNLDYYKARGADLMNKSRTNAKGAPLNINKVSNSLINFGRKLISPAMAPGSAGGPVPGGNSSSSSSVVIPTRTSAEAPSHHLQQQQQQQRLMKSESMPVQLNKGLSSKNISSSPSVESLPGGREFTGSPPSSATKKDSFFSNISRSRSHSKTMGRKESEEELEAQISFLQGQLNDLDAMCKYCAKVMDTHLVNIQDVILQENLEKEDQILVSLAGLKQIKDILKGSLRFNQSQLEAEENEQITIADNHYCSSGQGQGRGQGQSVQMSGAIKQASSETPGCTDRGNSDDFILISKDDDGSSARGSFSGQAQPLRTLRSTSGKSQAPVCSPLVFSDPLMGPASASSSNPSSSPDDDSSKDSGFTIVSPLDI
inactive: erlotinib 0.019 | [1] 0.111 | [2] -0.03 | [3] -0.041 | [4] 0.044 | [5] 0.032 | [6] -0.049 | [7] 0.027 | [8] -0.003 | [9] -0.078 | IRAK-1-4 Inhibitor I -0.022 | ibrutinib -0.01 | [10] -0.009 | ralimetinib 0.023 | [11] -0.179 | [13] 0.076 | pinometostat 0.003 | [14] 0.01 | [15] 0.02
active: [12] -0.325

TFRC (UniProt P02786)
UniProt P02786, sequence (P02786 whole entry, looked up): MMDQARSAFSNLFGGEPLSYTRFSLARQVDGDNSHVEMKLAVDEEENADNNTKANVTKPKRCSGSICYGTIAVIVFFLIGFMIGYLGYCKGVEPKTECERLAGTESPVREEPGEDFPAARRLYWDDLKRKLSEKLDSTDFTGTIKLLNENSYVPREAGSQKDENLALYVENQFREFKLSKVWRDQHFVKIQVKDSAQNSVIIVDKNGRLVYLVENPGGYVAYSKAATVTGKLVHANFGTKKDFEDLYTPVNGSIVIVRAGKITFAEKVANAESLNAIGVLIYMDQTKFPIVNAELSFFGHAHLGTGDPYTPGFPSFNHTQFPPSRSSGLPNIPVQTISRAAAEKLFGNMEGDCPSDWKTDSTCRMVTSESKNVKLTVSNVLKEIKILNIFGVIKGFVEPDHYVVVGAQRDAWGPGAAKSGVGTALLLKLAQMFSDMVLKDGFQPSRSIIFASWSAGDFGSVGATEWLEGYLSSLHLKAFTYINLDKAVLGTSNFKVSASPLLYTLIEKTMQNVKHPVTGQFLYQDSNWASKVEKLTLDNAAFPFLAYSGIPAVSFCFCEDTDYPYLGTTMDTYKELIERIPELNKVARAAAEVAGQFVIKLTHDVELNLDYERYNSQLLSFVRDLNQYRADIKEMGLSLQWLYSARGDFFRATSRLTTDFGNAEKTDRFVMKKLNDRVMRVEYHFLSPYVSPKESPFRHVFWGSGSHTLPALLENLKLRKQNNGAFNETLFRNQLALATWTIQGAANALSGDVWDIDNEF
inactive: erlotinib 0.002 | [1] 0.017 | [2] 0.022 | [3] 0.006 | [4] 0.037 | [5] 0.027 | [6] 0.023 | [7] -0.011 | [8] 0.006 | [9] 0.055 | IRAK-1-4 Inhibitor I 0.058 | ibrutinib 0.026 | [10] -0.023 | ralimetinib -0.005 | [11] 0.001 | [12] -0.032 | [13] -0.005 | pinometostat -0.02 | [14] 0.001 | [15] -0.03

TANGO6 (UniProt Q9C0B7)
UniProt Q9C0B7, sequence (Q9C0B7 whole entry, looked up): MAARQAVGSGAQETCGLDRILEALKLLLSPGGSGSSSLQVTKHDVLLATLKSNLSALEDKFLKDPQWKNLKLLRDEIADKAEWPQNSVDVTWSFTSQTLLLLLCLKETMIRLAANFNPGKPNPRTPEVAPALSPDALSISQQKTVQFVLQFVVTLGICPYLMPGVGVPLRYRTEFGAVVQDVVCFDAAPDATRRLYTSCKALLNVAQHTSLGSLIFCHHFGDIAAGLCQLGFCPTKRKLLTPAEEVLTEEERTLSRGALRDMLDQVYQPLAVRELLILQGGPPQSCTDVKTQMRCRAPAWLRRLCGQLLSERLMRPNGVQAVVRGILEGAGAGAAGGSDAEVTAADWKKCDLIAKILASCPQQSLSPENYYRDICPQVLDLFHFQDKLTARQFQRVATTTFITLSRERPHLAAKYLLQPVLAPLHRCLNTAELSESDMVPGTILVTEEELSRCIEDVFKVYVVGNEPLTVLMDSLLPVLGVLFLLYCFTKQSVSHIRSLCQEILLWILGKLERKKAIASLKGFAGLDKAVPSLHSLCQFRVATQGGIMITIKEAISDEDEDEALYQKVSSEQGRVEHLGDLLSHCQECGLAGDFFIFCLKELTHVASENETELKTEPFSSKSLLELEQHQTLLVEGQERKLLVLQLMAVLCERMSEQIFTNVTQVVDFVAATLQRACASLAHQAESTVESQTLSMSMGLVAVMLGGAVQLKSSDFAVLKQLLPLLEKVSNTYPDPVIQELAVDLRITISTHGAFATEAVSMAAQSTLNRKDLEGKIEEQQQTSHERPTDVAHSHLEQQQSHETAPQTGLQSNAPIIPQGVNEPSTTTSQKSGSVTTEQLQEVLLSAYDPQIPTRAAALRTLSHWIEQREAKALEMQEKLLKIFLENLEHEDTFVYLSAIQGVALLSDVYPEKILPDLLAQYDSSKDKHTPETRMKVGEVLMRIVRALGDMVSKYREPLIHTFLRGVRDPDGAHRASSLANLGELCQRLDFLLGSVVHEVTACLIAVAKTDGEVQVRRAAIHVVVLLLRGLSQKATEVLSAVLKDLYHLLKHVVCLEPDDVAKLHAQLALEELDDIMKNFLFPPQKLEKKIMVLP
inactive: erlotinib 0.208 | [1] 0.032 | [2] -0.003 | [3] -0.026 | [4] -0.001 | [5] 0.057 | [6] 0.025 | [7] -0.056 | [8] -0.026 | [9] 0 | IRAK-1-4 Inhibitor I -0.117 | ibrutinib -0.077 | [10] 0.052 | ralimetinib 0.197 | [11] -0.153 | [12] -0.098 | [13] -0.068 | pinometostat 0 | [14] 0.013 | [15] 0.006

SRP68 (UniProt Q9UHB9)
UniProt Q9UHB9, sequence (Q9UHB9 whole entry, looked up): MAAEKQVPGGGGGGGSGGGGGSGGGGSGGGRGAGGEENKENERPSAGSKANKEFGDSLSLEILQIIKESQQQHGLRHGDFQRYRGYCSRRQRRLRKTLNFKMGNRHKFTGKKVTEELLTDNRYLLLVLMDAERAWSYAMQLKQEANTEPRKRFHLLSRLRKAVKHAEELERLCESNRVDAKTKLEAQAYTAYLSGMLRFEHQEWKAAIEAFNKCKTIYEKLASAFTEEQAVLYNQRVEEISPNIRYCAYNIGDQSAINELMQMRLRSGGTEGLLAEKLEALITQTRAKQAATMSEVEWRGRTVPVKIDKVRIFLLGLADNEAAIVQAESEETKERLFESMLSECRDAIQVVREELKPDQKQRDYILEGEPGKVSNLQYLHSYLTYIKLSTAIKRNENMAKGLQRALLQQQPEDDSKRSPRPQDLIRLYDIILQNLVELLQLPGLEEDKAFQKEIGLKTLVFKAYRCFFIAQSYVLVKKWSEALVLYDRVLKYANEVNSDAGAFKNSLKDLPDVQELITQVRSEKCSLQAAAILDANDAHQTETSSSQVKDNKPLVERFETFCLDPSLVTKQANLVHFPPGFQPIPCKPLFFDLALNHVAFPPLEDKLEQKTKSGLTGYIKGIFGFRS
active: [15] -0.345
inactive: erlotinib 0.047 | [1] 0.034 | [2] -0.043 | [3] -0.071 | [4] 0.011 | [5] 0.01 | [6] 0.002 | [7] -0.087 | [8] 0.015 | [9] -0.107 | IRAK-1-4 Inhibitor I -0.118 | ibrutinib -0.037 | [10] 0.014 | ralimetinib 0.071 | [11] -0.065 | [12] -0.272 | [13] 0.065 | pinometostat 0.145 | [14] -0.016
